# Bioassay records as filed in PubChem BioAssay.
# Neddylation inh = inhibitors of cullin neddylation, primary screen, biochemical, TR-FRET, uHTS, NAE and Ubc12; inhibition, % at 25 µM; 360,000 compounds, 0.58% hits; AID 651699, 2012; NEDD8-conjugating enzyme Ubc12 (Homo sapiens) + NEDD8-activating enzyme E1 regulatory …; in the data active = inhibition above about 36%
# NPR2 activator = human GC-B receptor activators, primary screen, HEK293 GC-B cells, cGMP TR-FRET, EC30 CNP; Atrial natriuretic peptide receptor 2 (Homo sapiens), P20594; 0% at EC30 CNP, 100% saturating CNP; activation, % at 10 µM; 370,000 compounds, 0.11% hits; AID 1920062, 2024;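 active = activation at 10 µM reaching about 35% in either raw or pattern-adjusted values, limit read from the data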
# NPR1 activator = GC-A stimulated cGMP production enhancers – HEK293 GC-A cells, cGMP TR-FRET, EC30 ANP, primary screen | Atrial natriuretic peptide receptor 1 (Homo sapiens), P16066 | 0% at EC30 ANP, 100% saturating ANP | activation, % at 10 µM | 370,000 compounds, 0.14% hits | AID 1671463, 2021; in the data active = activation above about 40%
# APOBEC3A inh = APOBEC3A ssDNA deaminase inhibitors, primary screen, selectivity assay for APOBEC3G inhibitor project, biochemical, FAM/TAMRA oligo cleavage fluorescence; 330,000 compounds, 0.41% hits; inhibition, % at 20 µM; DNA dC->dU-editing enzyme APOBEC-3A (Homo sapiens), P31941; AID 493011, 2011; recombinant A3A, FAM/TAMRA ssDNA deamination fluorescence;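 active = at least 40% inhibition at 20 µM here, with at most 30% in a related deaminase screen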;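 also: plate controls were A3A with DMSO for no effect and wells lacking A3A enzyme for full effect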
# PfGluPho inh = PfG6PD enzyme inhibitors, primary screen, biochemical, fluorescence intensity, uHTS. 350,000 compounds, 0.78% hits. inhibition, % at 20 µM. glucose-6-phosphate dehydrogenase-6-phosphogluconolactonase (Plasmodium falciparum 3D7). PfGluPho enzyme, NADPH resazurin-diaphorase fluorescence;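 active = inhibition reaching at least a set limit at 20 µM in the primary screen, cut at about 59% in these data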;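 also: 0% = DMSO wells with substrate and 100% = DMSO wells lacking glucose-6-phosphate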
# APOBEC3G inh = APOBEC3G DNA deaminase inhibitors, primary screen, biochemical, fluorescence, single-stranded DNA substrate, uHTS; recombinant A3G, ssDNA deamination FAM/TAMRA fluorescence; inhibition, % at 20 µM; 330,000 compounds, 0.28% hits; AID 493012, 2011;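 active = inhibition of at least 40% at 20 µM, with no more than 30% in the related APOBEC3A deaminase screen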;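 also: plate controls were DMSO wells with A3G for no effect and wells lacking A3G enzyme for full effect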
# Target sequence (Q9HC16 whole entry, looked up): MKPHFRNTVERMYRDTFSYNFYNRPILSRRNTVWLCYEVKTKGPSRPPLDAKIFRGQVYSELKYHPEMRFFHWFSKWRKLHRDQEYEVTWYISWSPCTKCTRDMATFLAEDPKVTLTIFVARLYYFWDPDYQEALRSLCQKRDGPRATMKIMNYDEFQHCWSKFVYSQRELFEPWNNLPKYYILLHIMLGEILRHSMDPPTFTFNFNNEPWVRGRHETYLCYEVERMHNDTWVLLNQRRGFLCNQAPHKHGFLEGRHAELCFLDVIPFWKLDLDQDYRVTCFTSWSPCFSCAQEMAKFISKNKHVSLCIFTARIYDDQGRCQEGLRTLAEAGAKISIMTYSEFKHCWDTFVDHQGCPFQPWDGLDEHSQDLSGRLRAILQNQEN
# APOBEC3G confirm = APOBEC3G deaminase inhibitor retest, confirmation, biochemical, fluorescence, single-stranded DNA substrate, single concentration; shares compounds with APOBEC3G inh; recombinant A3G ssDNA deaminase, UDG/FAM-TAMRA fluorescence; inhibition, % at 20 µM; 890 compounds, 72% hits;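 active = inhibition reaching a set limit in any replicate at 20 µM, the limit being 80% of the first screen's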
# UDG ctr A3G = E. coli UDG inhibitors, confirmation, counter-screen for APOBEC3G inhibitor project, biochemical, single concentration, fluorescence, FAM/TAMRA oligo; shares compounds with APOBEC3G inh; UDG counterscreen; inhibition, % at 20 µM; 710 tested, under 10 active; AID 504715, 2011;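 active = compounds giving 40% or more inhibition at 20 µM in any one of the three replicates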;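 also: plate controls were DMSO wells with UDG and oligo for no effect and DMSO wells lacking both for full effect; inhibitors lower the FAM signal released by uracil excision and alkaline cleavage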
# Target sequence (P12295 whole entry, looked up): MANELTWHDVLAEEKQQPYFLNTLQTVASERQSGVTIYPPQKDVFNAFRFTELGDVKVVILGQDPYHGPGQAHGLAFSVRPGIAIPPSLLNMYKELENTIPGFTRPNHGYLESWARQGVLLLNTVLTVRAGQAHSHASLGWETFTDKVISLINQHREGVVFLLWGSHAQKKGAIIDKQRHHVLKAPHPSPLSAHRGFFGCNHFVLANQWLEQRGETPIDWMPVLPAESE
# PfG6PD confirm = PfG6PD inhibitors, hit retest, confirmation, biochemical, fluorescence intensity, single concentration. inhibition, % at 20 µM. AID 504753, 2011. 2,400 compounds, 34% hits. recombinant PfGluPho, NADPH-diaphorase-resazurin fluorescence. shares compounds with PfGluPho inh;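 active = inhibition of at least 50% at 20 µM in any single replicate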;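 also: 0% = DMSO with substrate and 100% = DMSO lacking glucose-6-phosphate substrate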
# Diaph ctr 10uM = diaphorase inhibitors and chemical oxidizers, confirmation, counter-screen for P. falciparum G6PD inhibitor project, biochemical, fluorescence intensity, 10 µM NADPH; shares compounds with PfGluPho inh; diaphorase-coupled resazurin reduction, NADPH 10 uM; inhibition, % at 20 µM; 820 compounds, 39% hits;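 active = average inhibition reaching 50% or more with the compound at 20 µM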;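 also: resorufin red fluorescence formed as diaphorase reduces resazurin using NADPH; 0% = DMSO with enzyme and 100% = DMSO without enzyme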
# Diaphorase 30uM = diaphorase inhibitors and chemical oxidizers, confirmation, counter-screen for P. falciparum G6PD inhibitor project, biochemical, fluorescence intensity, 30 µM NADPH. inhibition, % at 20 µM. 820 compounds, 29% hits. shares compounds with PfGluPho inh. Diaphorase/resazurin coupled assay, resorufin fluorescence;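 active = inhibition averaging 50% or more, tested at 20 µM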;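 also: 0% = DMSO with enzyme and 100% = DMSO wells lacking diaphorase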
# Starred values were filed as active, the others as inactive; i = inactive; . = not tested or not shown. The list is not random: actives were taken first. Their share in the collection is about 2%.
SMILES,Neddylation inh,NPR2 activator,NPR1 activator,APOBEC3A inh,PfGluPho inh,APOBEC3G inh,APOBEC3G confirm,UDG ctr A3G,PfG6PD confirm,Diaph ctr 10uM,Diaphorase 30uM
CCSS(=O)(=O)c1cccc2cccnc12,0.1,3.7,6.3,-1.6,79.5*,68.0*,66.0*,-0.5,1.5,.,.
Cn1cc(CCOCc2ccccn2)c2ccccc21,.,0.8,2.7,.,.,.,.,.,.,.,.
O=[N+]([O-])c1c(NCCO)cc(N2CCCCCC2)c2nonc12,-36.8,-0.3,-0.4,-0.4,-2.3,-2.1,.,.,.,.,.
Cc1ccc(-n2c(N)c(C(=O)N3CCN(C)CC3)sc2=S)cc1,-23.7,5.3,6.9,-1.3,78.8*,45.7*,74.5*,-2.6,70.1*,5.9,8.3
CCSc1nc2cc(S(=O)(=O)N3CCOCC3)ccc2o1,8.9,-1.2,11.4,10.8,70.6*,62.1*,45.1*,5.5,49.9*,-17.7,-20.9
c1csc(-c2nn3c(Cn4cnc5ccccc54)nnc3s2)c1,-10.3,-0.1,-13.4,5.2,75.2*,52.6*,37.7*,-3.7,37.8,.,.
COC(=O)C1CN(CCc2ccccc2)CCS(=O)(=O)N1Cc1ccc(C(F)(F)F)cc1 (configuration not stated),.,0.2,-2.0,.,.,.,.,.,.,.,.
COC(=O)[C@]12C[C@H](CC(=O)NCc3ccc(OC)c(OC)c3)C(=O)N(Cc3cccc4ccccc34)C1=C[C@H](C(C)(C)C)O[C@@H]2C,.,5.2,-3.6,.,.,.,.,.,.,.,.
O=C(Nc1ccc2ccccc2c1)NC1CCCCN(Cc2cccc(Cl)c2)C1=O (configuration not stated),.,-4.9,-2.7,.,.,.,.,.,.,.,.
CCOc1ccccc1NC(=O)CCS(=O)(=O)c1cccs1,8.0,-6.7,2.8,-4.6,-5.3,-9.4,.,.,.,.,.
C#CCNC(=O)C[C@H]1C(=O)N(CCc2ccc(Cl)cc2)C2=CCCC[C@@]21C(=O)OCC,.,-0.5,1.1,.,.,.,.,.,.,.,.
C=CCn1c(C)cc(C(=O)COC(=O)CCc2cc(OC)c(OC)c(OC)c2)c1C,-3.2,3.1,1.0,-4.2,80.4*,-6.4,.,.,24.3,.,.
Cc1ccccc1NC(=O)N(C)[C@H]1C[C@H]2c3[nH]c4c(-c5ccccc5)cccc4c3CCN2C[C@H]1[C@H](C)O,.,-5.1,-1.9,.,.,.,.,.,.,.,.
CCC(=O)NC1=C(Cl)C(=O)C(NC(=O)CC)=C(Cl)C1=O,12.8,9.0,6.9,-4.0,114.3*,86.6*,95.7*,-2.0,114.4*,98.2*,96.7*
Cc1cc(C)c2c(=O)n(CC(=O)Nc3cccc(Cl)c3C)sc2n1,-18.6,12.4,10.9,7.0,105.6*,71.8*,82.9*,-3.1,85.0*,-12.5,-4.3
O=S(=O)(Nc1cc(Sc2ncn[nH]2)c(O)c2ccccc12)c1ccccc1,1.4,5.5,9.2,-2.0,101.6*,60.9*,89.2*,-0.8,98.4*,52.6*,46.0
CC1CCCN(c2cccc3c2S(=O)(=O)N(Cc2cccc(F)c2)[C@@H](C)[C@H](c2ccccc2)O3)C1 (some centres not stated),.,2.8,-1.1,.,.,.,.,.,.,.,.
Cc1ccc(-n2sc3ccccc3c2=O)cc1,-4.6,15.5,3.8,1.7,114.8*,76.9*,70.6*,-3.9,100.6*,-23.4,-22.9
C=CCN=C1NC(c2ccccc2C(F)(F)F)C(C(=O)OC)=C(C)N1Cc1ccc(C(F)(F)F)cc1 (configuration not stated),.,-10.6,-6.0,.,.,.,.,.,.,.,.
Cc1nc2ccc(Nc3nc4cc(S(=O)(=O)N5CCOCC5)ccc4o3)cc2s1,21.4,-1.8,-1.2,7.0,92.7*,56.1*,46.6*,2.9,54.3*,18.6,23.6
O=C(OCc1cc(=O)n2c(n1)sc1ccccc12)c1ccc(O)cc1,-0.5,0.5,-0.3,21.1,-20.4,10.4,.,.,.,.,.
O=C(Nc1n[nH]c(=S)s1)c1ccco1,3.2,11.5,2.5,-2.8,59.7*,82.7*,88.4*,-2.6,36.5,.,.
S=c1[nH]c2ccccc2n2c(=S)[nH]nc12,-34.7,-116.1,-77.2,-0.9,8.7,32.6,.,.,.,.,.
Cc1ccc(NC(=S)Nc2cccc3cnccc23)cc1C,-24.1,-3.3,1.6,-7.0,53.4,-11.5,.,.,.,.,.
N#C/C(=C\c1ccc(N2CCOCC2)o1)c1nc2ccccc2[nH]1,i,-1.0,9.6,-27.0,37.7,-36.0,.,.,.,.,.
CCN1CCN(c2nc(C)nc3c2sc(=S)n3C)CC1,-1.9,-9.0,3.0,4.4,76.3*,46.4*,45.1*,.,62.4*,-18.9,-14.6
CCN(CC)CCNC(=O)CCCCn1c(=S)[nH]c2c([nH]c3ccc(OC)cc32)c1=O,.,-3.4,4.1,-2.6,64.3*,68.6*,83.8*,8.2,47.2*,-3.3,-7.7
Cc1ccc(-n2c(N)c(C(N)=O)sc2=S)c(C)c1,-18.1,2.0,6.1,1.0,62.1*,45.4*,14.3,.,29.4,.,.
Cc1ccc(-c2cn3c(=S)[nH]nc3s2)cc1,-2.9,-11.3,0.5,3.2,65.0*,79.7*,66.1*,-3.6,37.9,.,.
